From PubChem BioAssay (NCI)
Several values for one entry are separate records, joined by “and”; a condition that tells them apart may be missing. Identical values can stand only once. The panel holds about 79,000 compounds, 15% with a hit somewhere; the sample as a whole holds those more often. The source holds several records for some structures; these can differ, active in one and inactive in another. Activity calls are given as the source filed them. Cut-off read from the data, not from the text of the source: active = growth inhibition above about 70%; inactive = the rest.

Experiments:
[1] = NCI Yeast Anticancer Drug Screen. Data for the mec2-1 strain (AID 157); conditions: S. cerevisiae mec2-1 strain, stronger effect = higher value
In short: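 Each compound was tested on mec2-1 yeast, a strain altered in DNA damage repair or cell cycle control. Growth inhibition is reported relative to vehicle.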

[2] = NCI Yeast Anticancer Drug Screen. Data for the rad14 strain (AID 159);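 note: 0% = growth of vehicle-treated control cultures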; conditions: S. cerevisiae rad14 strain growth inhibition, stronger effect = higher value
In short: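 Test compounds were applied to a repair-deficient yeast strain. Its growth was then compared with that of cultures given vehicle alone, and inhibition was expressed relative to those controls.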

[3] = NCI Yeast Anticancer Drug Screen. Data for the sgs1 mgt1 strain (AID 161);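 note: 0% = growth of cultures given vehicle only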; conditions: S. cerevisiae sgs1 mgt1 strain, stronger effect = higher value
In short: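 Inhibition of yeast growth, normalised to vehicle-treated controls, is reported for a strain bearing genetic alterations in DNA damage repair.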

[4] = NCI Yeast Anticancer Drug Screen. Data for the cln2 rad14 strain (AID 165);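 note: 0% = growth equal to vehicle treated cultures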; conditions: S. cerevisiae cln2 rad14 strain, stronger effect = higher value
In short: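 Test compounds were added to cln2 rad14 yeast cultures; inhibition of growth was then determined by comparison with vehicle treatment.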

[5] = NCI Yeast Anticancer Drug Screen. Data for the bub3 strain (AID 167); conditions: S. cerevisiae bub3 mutant strain, stronger effect = higher value
In short: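 Yeast carrying a defined mutation is treated with each compound, and growth is compared with that of vehicle-exposed cells to give inhibition.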

[6] = NCI Yeast Anticancer Drug Screen. Data for the mlh1 strain (AID 171);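 note: 0% = growth of vehicle-treated control cultures of the same strain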; conditions: S. cerevisiae mlh1 strain growth inhibition, stronger effect = higher value
In short: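 Inhibition values reflect reduced yeast growth in the presence of compound, referenced to vehicle controls, using a strain chosen for its alteration in DNA repair or cell cycle control.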

[7] = NCI Yeast Anticancer Drug Screen. Data for the mlh1 rad18 strain (AID 175); conditions: S. cerevisiae mlh1 rad18 strain growth inhibition, stronger effect = higher value
In short: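 Inhibition values reflect reduced growth of mutant yeast versus vehicle-treated controls following compound exposure; the mutations affect DNA damage repair.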

[8] = NCI Yeast Anticancer Drug Screen. Data for the rad18 strain (AID 177); conditions: S. cerevisiae rad18 mutant growth inhibition, stronger effect = higher value
In short: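 Steps: expose repair-mutant yeast to compound; measure growth; express as inhibition relative to vehicle control.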

[9] = NCI Yeast Anticancer Drug Screen. Data for the rad52 strain (AID 147);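 note: 0% = growth of vehicle-treated control cultures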; conditions: S. cerevisiae rad52 mutant growth inhibition, stronger effect = higher value
In short: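 Inhibition of yeast growth, referenced to vehicle controls, was the measured output for a strain with defective DNA damage repair.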

[10] = NCI Yeast Anticancer Drug Screen. Data for the wt1 strain (AID 149);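 note: 0% = growth of vehicle-treated wt1 cultures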; conditions: S. cerevisiae wt1 strain (SPY 50644) growth inhibition, stronger effect = higher value
In short: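 wt1 yeast, compound-treated; % growth inhibition vs vehicle control.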

[11] = NCI Yeast Anticancer Drug Screen. Data for the rad50EPP+ strain (AID 151);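 note: 0% = growth of vehicle-treated control cultures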; conditions: S. cerevisiae rad50 mutant strain, stronger effect = higher value
In short: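 Genetically defined yeast (rad50EPP+, DNA damage repair alteration) is grown with compound, and inhibition of growth is expressed relative to vehicle-treated controls.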

[12] = NCI Yeast Anticancer Drug Screen. Data for the rad50 strain (AID 155);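 note: 0% = growth of vehicle-only cultures of the same strain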; conditions: S. cerevisiae rad50 strain growth inhibition, stronger effect = higher value
In short: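 Genetically altered yeast (DNA repair pathway); compound treatment; growth inhibition vs vehicle ctrl.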

[13] = NCI Yeast Anticancer Drug Screen. Data for the CLN2oe strain (AID 163);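 note: 0% = growth of vehicle-only control cultures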; conditions: S. cerevisiae CLN2oe strain, stronger effect = higher value
In short: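 First, the altered yeast strain was treated with each compound; second, its growth was measured; finally, inhibition was derived by comparison with vehicle controls.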

[14] = NCI Yeast Anticancer Drug Screen. Data for the wt2 strain (AID 169);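 note: 0% = growth of vehicle-treated yeast cultures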; conditions: S. cerevisiae wt2 strain growth inhibition, stronger effect = higher value
In short: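 The panel's yeast strains carry defined changes in DNA repair or cell cycle genes. Each strain is grown with compound, and growth loss is scored relative to vehicle.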

[15] = NCI Yeast Anticancer Drug Screen. Data for the sgs1 strain (AID 173);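 note: 0% = growth of vehicle-only control cultures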; conditions: S. cerevisiae sgs1 mutant, stronger effect = higher value
In short: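 Vehicle-treated cultures served as reference for growth inhibition of a yeast strain altered in DNA damage repair or cell cycle control after compound exposure.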

[16] = at 5.0 µM (retest, dose inferred, filed as 0.5)
[17] = at 50.0 µM (retest, dose inferred, filed as 5.0)

Measured: growth inhibition

CNC(=O)OCc1c(COC(=O)NC)c2n(c1C)-c1ccc(OC)cc1CCC2
inactive: [1]; [16] 2% | [1]; at 11.0 µM -52% | [2]; at 1.2 µM -36% | [2]; at 3.7 µM -16% | [2]; at 11.0 µM -23% | [3]; [16] 17% | [4]; [16] 45% | [5]; at 1.2 µM -16% | [5]; at 3.7 µM -26% | [5]; [16] 45% | [5]; at 11.0 µM -30% | [6]; at 1.2 µM -42% | [6]; at 3.7 µM -31% | [6]; at 11.0 µM -47% | [7]; [16] 17% | [8]; at 1.2 µM -45% | [8]; at 3.7 µM -43% | [8]; at 11.0 µM -48%
active: [1]; at 33.0 µM 95% | [1]; [17] 99% | [1]; at 50.0 µM 89.1% | [1]; at 100.0 µM 99% | [2]; at 33.0 µM 98% | [2]; at 100.0 µM 100% | [3]; [17] 99% | [3]; at 50.0 µM 90% | [4]; [17] 98% | [4]; at 50.0 µM 88.2% | [5]; at 33.0 µM 97% | [5]; [17] 100% | [5]; at 50.0 µM 87.2% | [5]; at 100.0 µM 99% | [6]; at 33.0 µM 98% | [6]; at 100.0 µM 99% | [7]; [17] 98% | [7]; at 50.0 µM 86.9% | [8]; at 33.0 µM 96% | [8]; at 100.0 µM 98%

COc1ccc2c(c1)n([O-])c1ccccc1[n+]2=O
5% (inactive) and 73% (active): [3]; [16]
17% (inactive) and 81% (active): [7]; [16]
66% (inactive) and 91% (active): [12]; [16]
active: [9]; at 11.0 µM 86% | [9]; at 33.0 µM 95% | [9]; at 100.0 µM 97% | [11]; at 3.7 µM 72% | [11]; at 11.0 µM 93% | [11]; at 33.0 µM 97% | [11]; at 100.0 µM 98% | [12]; at 11.0 µM 91% | [12]; at 33.0 µM 95% | [12]; [17] 95% and 98% | [12]; at 100.0 µM 98% | [1]; [17] 75% and 99% | [1]; at 100.0 µM 93% | [2]; at 100.0 µM 95% | [3]; [17] 71% and 99% | [13]; at 100.0 µM 75% | [4]; [17] 90% and 97% | [4]; at 50.0 µM 96.3% | [5]; [17] 85% and 99% | [5]; at 50.0 µM 95.3% | [5]; at 100.0 µM 91% | [14]; at 100.0 µM 77% | [6]; at 100.0 µM 90% | [15]; at 33.0 µM 76% | [15]; at 100.0 µM 95% | [7]; [17] 93% and 98%
inactive: [9]; at 1.2 µM 16% | [9]; at 3.7 µM 48% | [10]; at 1.2 µM 0% | [10]; at 3.7 µM 2% | [10]; at 11.0 µM 9% | [10]; at 33.0 µM 24% | [10]; at 100.0 µM 69% | [11]; at 1.2 µM 34% | [12]; at 1.2 µM 18% | [12]; at 3.7 µM 33% | [12]; at 50.0 µM -18.6% | [1]; at 1.2 µM 3% | [1]; at 3.7 µM 7% | [1]; [16] 15% and 27% | [1]; at 11.0 µM 19% | [1]; at 33.0 µM 50% | [1]; at 50.0 µM 50.2% | [2]; at 1.2 µM 6% | [2]; at 3.7 µM 12% | [2]; at 11.0 µM 25% | [2]; at 33.0 µM 56% | [3]; at 50.0 µM -13.2% | [13]; at 1.2 µM -4% | [13]; at 3.7 µM -7% | [13]; at 11.0 µM -2% | [13]; at 33.0 µM 25% | [4]; [16] 6% and 22% | [5]; at 1.2 µM 3% | [5]; at 3.7 µM 4% | [5]; [16] 6% and 10% | [5]; at 11.0 µM 14% | [5]; at 33.0 µM 60% | [14]; at 1.2 µM -2% | [14]; at 3.7 µM 11% | [14]; at 11.0 µM 11% | [14]; at 33.0 µM 26% | [6]; at 1.2 µM 0% | [6]; at 3.7 µM 3% | [6]; at 11.0 µM 12% | [6]; at 33.0 µM 38% | [15]; at 1.2 µM 5% | [15]; at 3.7 µM 18% | [15]; at 11.0 µM 41% | [7]; at 50.0 µM 6.8%
